Compound activity from PubChem BioAssay.
Pf apPOL block: Pf-apPOL inhibitors, biochemical, fluorescence | inhibition, % at 10 µM | Plasmodium falciparum apicoplast DNA polymerase (apPOL) | 210,000 tested, 0.25% active | AID 1794808, 2022 | Recombinant Pf-apPOL, molecular beacon fluorescence, 1.5 h
mHTT-CaM PPI inh: mutant huntingtin-calmodulin interaction inhibitors – biochemical, AlphaScreen, primary screen. AlphaScreen His-mHTT/GST-CaM binding, luminescence. 190,000 tested, 3.6% active. P42858. inhibition, % at 15 µM. AID 1671202, 2021;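 note: 0% = both proteins with DMSO and 100% = one protein alone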
* = called active by the depositor; x = no result shown. In the library only some 3.6% were active in any assay of this set; here they are far more common. Cut-off read from the data, not from the text of the source: active = inhibition above about 50%; inactive = the rest.

SMILES	Pf apPOL block	mHTT-CaM PPI inh
CC(C)c1ccc(S(=O)(=O)N2CCN(C)c3ccccc32)cc1	2.0	41.0
COc1ccc2oc(=Nc3ccccc3F)c(C(=O)NC(C)=O)cc2c1	92.1*	4.0
CCN(CC)C(=O)C1CCCN(Cc2ccc(Br)cc2)C1 (centres undefined)	-12.2	-4.4
CCCOc1ccc(NC(=O)C(=O)NCC(C)c2ccccc2)cc1 (centres undefined)	2.4	-4.5
O=C(NCCn1nc(-n2cccn2)ccc1=O)c1cc(-c2ccc(F)cc2)n[nH]1	-13.5	-1.8
CC1=C(C(=O)Nc2ccccn2)C(c2ccc(Br)cc2)C2=C(CCCC2=O)N1 (centres undefined)	-16.0	-3.0
COC(=O)Nc1ccc(S(=O)(=O)Nc2cc(C(C)C)c(O)c(C(C)C)c2)cc1	1.2	56.1*
O=C(Nc1c2c(nn1-c1ccc(F)cc1)CS(=O)C2)c1ccco1 (centres undefined)	-3.6	3.0
COc1ccc(C(=O)Nc2ccc(N(C)C)cc2)cc1OC	-5.3	1.8
CCn1cc(SCC(=O)Nc2c(C)cc(C)cc2C)c2ccccc21	3.0	-6.2
Cc1sc(NC(=O)c2ccccc2F)nc1-c1ccccc1	5.4	-28.0
N#Cc1nc(COc2ccccc2Cl)oc1N1CCN(Cc2ccccc2)CC1	-2.0	52.0*
O=C(c1cc(-c2ccccc2)n[nH]1)N1CC(c2nc(C3CC3)no2)C1	-9.7	-15.0
CCCCCCCCOC(=O)c1ccc2c(c1)C(=O)NC2=O	-4.9	3.3
CNC(=O)c1cccnc1N1CCC(C)CC1	-1.4	-5.9
Cc1ccc2nc(C3CN(C(=O)c4c(-c5ccccc5Cl)noc4C)C3)[nH]c2c1	-9.7	14.4
Fc1ccc(Nc2nc(-c3ccc(Cl)cc3)cs2)cc1	-1.6	70.8*
O=C(CSc1cn(Cc2ccc(Cl)cc2)c2ccccc12)Nc1ccc2c(c1)OCO2	-3.4	64.0*
CC1(C)NC(=O)N(CC(O)CN(c2cccc([N+](=O)[O-])c2)S(=O)(=O)c2ccccc2)C1=O (centres undefined)	-6.3	-0.3
Cc1[nH]nc2c1C(c1ccccc1)C(C#N)=C(N)O2 (centres undefined)	0.2	x
CC1=NN(c2ccccc2)C(=O)/C1=C/c1ccc(O)c(Cl)c1	0.7	22.0
COc1cc(/C=C2\C(=O)NN(c3ccc(F)c(Cl)c3)C2=O)ccc1O	1.0	33.0
COc1ccc(NC(=O)C2CC(c3ccc(OC)c(OC)c3)=NO2)cc1OC (centres undefined)	-4.3	29.8
O=C(Nc1ccccc1)c1cc(S(=O)(=O)NC2CCCCC2)c(Cl)cc1Cl	0.5	9.3
CC1=CC(=NS(=O)(=O)c2ccc(Cl)cc2)C(C)=CC1=O	-1.6	65.0*
SMILES	Pf apPOL block	mHTT-CaM PPI inh
CSc1ccccc1NC(=O)c1c(F)cccc1F	10.0	-1.5
O=C(Nc1nnc(C2CC(=O)N(c3ccccc3)C2)o1)c1ccc(Br)cc1 (centres undefined)	-1.1	14.7
O=S(=O)(Nc1ccc2c(c1)OC1(CCCC1)O2)c1ccc2c(c1)Cc1ccccc1-2	x	62.9*
COc1ccc(OC)c(N2CCN(Cc3ccc(F)cc3)C(C)C2=O)c1 (centres undefined)	4.0	73.8*
O=C(Nc1c2c(nn1-c1ccc(F)cc1)CSC2)c1ccco1	-6.9	79.0*
O=C(NC1CCCC1)c1cc2cn(C3CC3)cc2s1	-6.2	10.2
Cc1ccc([N+](=O)[O-])c2c3c([nH]c12)C(=O)CCC3	83.0*	11.7
O=C(Nc1ccccc1[N+](=O)[O-])c1ccc(Cl)c(S(=O)(=O)NCc2ccco2)c1	53.6*	28.9
CCOC1=NN(c2ccc([N+](=O)[O-])cc2)C(=O)/C1=C/c1ccccc1OC	-2.5	23.0
Cc1ccc(CCNC(=O)c2ccc(N3C(=O)NC4CC3(C)Oc3ccccc34)cc2)cc1 (centres undefined)	-6.0	49.0
CC1C(C#N)=C(N)SC(N)=C1C#N	-3.1	98.5*
CCc1cc(-c2n[nH]c(C)c2-c2nc3ccccc3s2)c(O)cc1OC	-1.1	98.2*
Cc1ccc(-n2nc3c(c2NC(=O)/C=C/c2ccccc2)CSC3)c(C)c1	-9.1	41.0
N#CCSc1sc2c(O)cc(=O)[nH]c2c1C#N	x	-1.2
CC1(C)C2CCC1(C)C(OCC(O)CN(CCO)Cc1ccccc1)C2 (centres undefined)	1.5	35.4
O=C(CN1CCc2ccccc2C1C(=O)N1CCCCC1)Nc1ccc(Cl)cc1F (centres undefined)	-2.4	-6.4
CCS(=O)(=O)N1CCC(C(=O)NCCc2csc(-c3ccccc3)n2)CC1	9.8	-7.2
Nc1sc2c(c1-c1nn[nH]n1)CCCC2	x	90.1*
Cc1ccccc1-n1nc2c(c1NC(=O)c1ccco1)CSC2	-2.1	38.0
